The whole screen tested about 310,000 compounds, of which about 11,000 (3.5%) were called active. Inconclusive results (about 4%) are left out. This excerpt belongs to a sample that is enriched for actives. Unmarked numbers belong to inactive results. Calls follow the shape of the dose curve; as a rule, active = well fitted inhibition curve with a large enough effect; inconclusive = small, poorly fitted or top-dose-only effect, or another doubt; inactive = no such curve, though single readings can be large or run the other way.
Potency is read from the fitted curve at half-maximal effect.

The target of this assay is 4'-phosphopantetheinyl transferase ffp (Bacillus subtilis) (UniProt Q9F4F7). Description: qHTS Assay for Inhibitors of Bacillus subtilis Sfp phosphopantetheinyl transferase (PPTase).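 Also: the enzyme is Sfp with the accession as filed and its product quenches rhodamine fluorescence.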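 As to largest response in the series, negative = inhibition: 0% = enzyme reaction without inhibitor and -100% = no enzyme wells.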 The settings on record: Biochemical Sfp PPTase activity. The method, boiled down: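 Reaction rates are the 30-min fluorescence difference (ex 525, em 598 nm) in wells containing 15 nM Sfp, 5 uM rhodamine-CoA and 12.5 uM BHQ-2-YbbR at pH 7.6 with 10 mM MgCl2.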
On to `Cc1cc(C(F)(F)F)nc(SCC(=O)Nc2nccs2)n1`, for which the largest response in the series, negative = inhibition is -13.1%. Still for that read-out and setting: the same measure for `NC(=O)C1CCN(CC(O)CSc2ccc(F)cc2)CC1` (centres undefined): 0.977%. With `COc1ccc(-c2cc(=O)oc3cc(OC(C)C(=O)NCC4CCC(C(=O)O)CC4)ccc23)cc1` (centres undefined), the largest response in the series, negative = inhibition is 18.5%. For `CCn1c(CNc2ccc(OC)cc2)nnc1SCC(=O)c1ccc(OC)cc1`, the Potency was 28.2 µM (active). Regarding `Cc1cc(C2=NNC(=Nc3ccc(S(=O)(=O)N4CCOCC4)cc3)SC2)c(C)n1CC1CCCO1` (centres undefined), the Potency was 22.4 µM (active). Turning to `NNC(=O)CNC(c1ccccc1)c1cc(Cl)ccc1NC(=O)c1ccccc1` (centres undefined), the largest response in the series, negative = inhibition was 5.82%. As for `CCOC(=O)C1=C(c2ccccc2)NC(=O)NC1c1cc(OCC)c(O)c([N+](=O)[O-])c1` (centres undefined), the largest response in the series, negative = inhibition was 10.9%.

Consider `COc1ccc(NS(=O)(=O)c2cc3c(cc2C)N(C(C)=O)CCO3)cc1`, for which the largest response in the series, negative = inhibition was 15.7%. On to `O=C(Cn1cc(/C=N/NC(=O)c2cccc(C(F)(F)F)c2)c2ccccc21)Nc1ccc(F)cc1`, for which the Potency was 20 µM (active). Regarding `Cc1cccc(C)c1NC(=O)C1CCCN1C(=O)OC(C)(C)C` (centres undefined), the largest response in the series, negative = inhibition is 0.244%. As to `CC(CCO)Nc1nc2c([nH]1)c(=O)n(C)c(=O)n2C` (centres undefined), the largest response in the series, negative = inhibition is 11.2%. Same read-out and setting: the same measure for `CC(=O)NC(CC(=O)Nc1nc(-c2ccccc2)c(C(C)=O)s1)c1ccccc1` (centres undefined): 2.16%.

As to `CCn1c(SCC(=O)Nc2cc(C)c(Cl)cc2OC)nnc1-c1ccco1`, the largest response in the series, negative = inhibition is 2.43%. The same measure, in the same setting: the same measure for `C[C@]12CC[C@@H]3c4ccc(O)cc4C[C@@H](CCCCCCCCCS(=O)CCCC(F)(F)C(F)(F)F)C3[C@@H]1CC[C@@H]2O` (some centres undefined): -0.311%. Regarding `COc1ccc(N(CC(=O)Nc2cccc3ccccc23)S(C)(=O)=O)c(OC)c1`, the largest response in the series, negative = inhibition is 9.66%. `COc1ccccc1NC(=O)CSc1nc2sc3c(c2c(=O)n1-c1ccccc1)CCN(C)C3`: the largest response in the series, negative = inhibition was -13.2%. Still for that read-out and setting: the figure for `COc1ccc(C)cc1NC(=O)CNCc1cccs1` is -7.78%. Still for that read-out and setting: the same measure for `CC(NCc1cccs1)C(=O)Nc1cc(Cl)cc(Cl)c1` (centres undefined): -16.2%. For the molecule `CCOC(=O)c1c(NC(=O)/C=C/c2ccco2)sc(C)c1C`, the largest response in the series, negative = inhibition is -8.04%.

As to `C=C(C(C)=O)C(O)c1ccc([N+](=O)[O-])cc1` (centres undefined), the largest response in the series, negative = inhibition was -25.7%. Same read-out and setting: the same measure for `O=C(c1ccncc1)N1CCC2(CCN(Cc3cc(C(F)(F)F)cc(C(F)(F)F)c3)CC2)CC1`: 8.21%. Turning to `CC1CCN(C(=O)c2ccc3c(c2)NC(=O)CN3)CC1`, the largest response in the series, negative = inhibition is 6.69%. Take `CCCSc1nc(NCc2ccco2)c2c3c(sc2n1)COC(C)(CC)C3` (centres undefined): the largest response in the series, negative = inhibition is -1.25%. Regarding `NS(=O)(=O)c1cccc(NC(=O)CN2CCCc3ccccc32)c1`, the largest response in the series, negative = inhibition is 17%. Regarding `Cc1ccnc(NC(=O)CCNS(=O)(=O)c2ccc(C)c(C)c2)c1`, the largest response in the series, negative = inhibition is 9.67%.

On to `COc1ccc(/C=N/Nc2ccccc2C(=O)O)cc1`, for which the largest response in the series, negative = inhibition is 11.5%. Consider `Cc1ccc(N/C=C/C(=O)c2ccccc2)cc1C`, for which the largest response in the series, negative = inhibition is -6.7%. Consider `CCOC(=O)C1(Cc2ccccc2C)CCCN(C(=O)CN2C(=O)CSC2=O)C1` (centres undefined), for which the largest response in the series, negative = inhibition was 3.9%. As for `O=C(Nc1nnc(-c2ccc(F)cc2)s1)c1c(F)cccc1Cl`, the largest response in the series, negative = inhibition is 11.5%. On the same count and under the same terms, the figure for `Cc1cccn2cc(-c3cccc(S(=O)(=O)N4CCCCC4)c3)nc12` is -2.13%. On the same count and under the same terms, the figure for `CC(C)[C@H](NC(=O)N1CCn2c1nc1ccccc12)C(=O)NCCc1ccccc1` is 3.48%; for `COc1ccccc1Cc1nc(-c2ccc(C)cc2)no1` it is -1.19%; for `COc1cc(Cl)ccc1OCc1cc(C(=O)N(C)CCc2c(C)n[nH]c2C)no1` it is 11.4%.

Regarding `CCN(CC)S(=O)(=O)c1cc([N+](=O)[O-])ccc1NNC(=O)Nc1ccccc1`, the Potency was 56.2 µM (active). Take `O=C1C(c2ccccn2)=[N+]([O-])c2ccccc21`: the Potency is 56.2 µM (active). Regarding `CCC(=O)NC(=S)Nc1ccc(NC(=O)c2ccco2)c(Cl)c1`, the Potency was 39.8 µM (active). Take `CCOC(=O)CCc1c(C)c(C#N)c2[nH]c3ccccc3n2c1=O`: the largest response in the series, negative = inhibition was -12.3%. The same measure, in the same setting: the figure for `CCn1c(CNC(=O)c2cc(OC)c(OC)c(OC)c2)cc2cc(C)ccc21` is -13.9%; for `Cc1nn2c(=O)cc(COC(=O)c3ccc(NC(=O)C(C)(C)C)cc3)nc2s1` it is 18.9%. On to `O=C(CN1CCN(c2ccc(O)cc2)CC1)NC1CCCc2ccccc21` (centres undefined), for which the Potency was 17.8 µM (active). As for `CCN(CC(=O)NCc1cccs1)C(=O)c1cccc(S(=O)(=O)Nc2ccccc2OC)c1`, the largest response in the series, negative = inhibition is 9.95%.

As to `O=C(Nc1cccc2ncccc12)C(Cl)(Cl)Cl`, the largest response in the series, negative = inhibition is 5.72%. As to `CCCC[C@H]1COCCS(=O)(=O)N1Cc1cccc(Cl)c1`, the largest response in the series, negative = inhibition was -5.24%. For `CCN(CC)S(=O)(=O)c1ccc(C(=O)N2CCN(C3=NS(=O)(=O)c4ccccc43)CC2)cc1`, the largest response in the series, negative = inhibition is 14.9%. With `CCCS(=O)(=O)Nc1ccc(-c2cn3c(n2)SCC3)cc1`, the largest response in the series, negative = inhibition is -22.5%.

On to `CC1CCCC(C)N1C(=O)CSc1nnnn1C1CCCC1` (centres undefined), for which the largest response in the series, negative = inhibition was 18.7%. For `COc1ccc(-c2oc3ncnc(NCCCO)c3c2-c2ccc(OC)cc2)cc1`, the largest response in the series, negative = inhibition is -12.6%. Regarding `N#Cc1c(C(F)(F)F)cc(-c2ccc(Cl)cc2)nc1SCC(=O)O`, the largest response in the series, negative = inhibition was 7.84%. On the same count and under the same terms, the figure for `CCc1ccc(-n2c(=S)sc3c(=O)n(-c4ccccc4OC)c(=S)[nH]c32)cc1` is -10.9%. On to `COc1ccc(N2CCN(S(=O)(=O)c3ccc4c(c3)N(C(C)=O)CCO4)CC2)cc1`, for which the largest response in the series, negative = inhibition is 11.9%.

On to `Cc1ccc(C(=O)NNc2ncnc3ccccc23)cc1`, for which the Potency is 70.8 µM (active). On to `Cc1ccc(C2Nc3cccc4cccc(c34)N2)cc1`, for which the largest response in the series, negative = inhibition was -26.1%. For `C=CCOc1cccc(CNCc2cccnc2)c1`, the largest response in the series, negative = inhibition was -13.5%. Still for that read-out and setting: the figure for `CCCCc1nnc(NC(=O)CSc2nc(C)cc(=O)[nH]2)s1` is 9.76%; for `COc1cccc(OCc2cc(C(=O)N3CCN(C(=O)c4ccco4)CC3)no2)c1` it is 10.6%; for `Cc1[nH][nH]c(=O)c1C(c1ccc2c(c1)OCO2)c1c(C)[nH][nH]c1=O` it is 5.9%. In the case of `CCc1ccnc(NC(=O)Nc2ccc(OCc3ccccc3)cc2)c1`, the largest response in the series, negative = inhibition is -0.979%. For `O=C(NCc1ccc(Cl)cc1)c1cc2c(nc3sccn32)s1`, the Potency is 50.1 µM (active). With `O=C(CNC(=O)C1COc2ccccc2O1)N/N=C/c1cc(Br)c(O)c(Br)c1` (centres undefined), the largest response in the series, negative = inhibition is 1.24%. Same read-out and setting: the figure for `O=C(Cc1ccc(Cl)cc1)NC1CCS(=O)(=O)C1` (centres undefined) is 11.6%; for `CCOC(=O)c1c(NC(=O)CSc2nnc(C)c(=O)[nH]2)sc2c1CCC2` it is 12%. Take `CC(=O)Nc1ccc(S(=O)(=O)N2CCC(NC(=O)c3ccccc3)CC2)cc1`: the largest response in the series, negative = inhibition is 22.8%.

As to `C[n+]1ccccc1C1CCCC/C1=N\Nc1ccc([N+](=O)[O-])cc1[N+](=O)[O-]` (centres undefined), the largest response in the series, negative = inhibition was -1.83%. The same measure, in the same setting: the figure for `Cc1cccc(C)c1NC(=O)NC1=CCCN1C` is 20.1%. Regarding `CN1CCc2c(sc3c2c(NCc2ccco2)nc2nnnn23)C1`, the Potency was 11.2 µM (active).

On to `Cc1c(C=O)c2ccccc2n1CCOc1ccccc1`, for which the largest response in the series, negative = inhibition was -1.13%. For the molecule `O=c1nc(N/N=C/c2ccco2)cn[nH]1`, the Potency is 31.6 µM (active). As for `O=C(O)c1c(NC(=O)N2CCCC2)sc2c1CCCC2`, the largest response in the series, negative = inhibition is -9.57%. With `Cc1nc(C)c(-c2csc(NCCc3ccccc3)n2)s1`, the Potency was 50.1 µM (active).

As to `O=C(Nc1nc(-c2ccncc2)cs1)C1COc2ccccc2O1` (centres undefined), the Potency is 8.91 µM (active). Take `O=C(N/N=C/c1cccc(Br)c1)c1ccc(N2CCCC2=O)cc1`: the largest response in the series, negative = inhibition was 2.98%. On to `CCOC(=O)c1cnc(SCC(=O)NCc2ccco2)nc1N`, for which the largest response in the series, negative = inhibition is -17.3%. The same measure, in the same setting: the same measure for `COc1ccc(C(=O)Nc2cc(C)c(NC(=O)c3ccccc3OC)cn2)cc1`: -0.964%. With `O=c1cc(CO)oc(C(Nc2cccc(C(F)(F)F)c2)c2ccccn2)c1O` (centres undefined), the Potency is 7.94 µM (active). In the case of `COc1ccc(NC(=O)c2cc(-c3cc(OC)c(OC)c(OC)c3)nc3ccccc23)c(OC)c1`, the largest response in the series, negative = inhibition is 1.5%.

Regarding `O=C(NCCc1cccc(F)c1)C1CCCN(c2nc3ccccc3s2)C1` (centres undefined), the largest response in the series, negative = inhibition is -6.45%.

With `CC(C)(C)OC(=O)NCCCCC1=CC2=CC(=O)C(C)(OC(=O)c3cccs3)C(=O)C2=CO1` (centres undefined), the largest response in the series, negative = inhibition was -1.92%. Same read-out and setting: the same measure for `COc1cccc(CNS(=O)(=O)c2ccc3c(c2)CC(C)N3C(=O)C2CCC2)c1` (centres undefined): 20.3%; for `COc1cc(C2C3=C(CCCC3=O)OC3=C2C(=O)CCC3)ccc1OCC(=O)Nc1ccccc1`: -3.15%; for `Cc1cccc(C(=O)Nc2ccc(C(=O)N/N=C/c3cccc(C)n3)cc2)c1`: -3.6%. With `N#Cc1nc(-c2ccc(OCc3ccccc3)cc2)oc1NCCCN1CCOCC1`, the Potency is 44.7 µM (active).

On to `O/N=C(\C[n+]1ccccc1)c1ccc(Br)cc1`, for which the largest response in the series, negative = inhibition was -2.63%. Take `COc1ccc2[nH]c(=O)c(C3c4cc(OC)c(OC)cc4CCN3C(=O)c3ccco3)cc2c1` (centres undefined): the largest response in the series, negative = inhibition was -2.97%. Still for that read-out and setting: the same measure for `CCOc1ccc(C(=O)Nc2ccc(CN3CCOCC3)cc2)cc1Cl`: 8.41%; for `O=c1cc(-c2ccc(O)cc2)oc2c([C@@H]3O[C@H](CO)[C@@H](O)[C@H](O)[C@H]3O)c(O)cc(O)c12`: -2.52%; for `O=S(=O)(c1cc(Cl)ccc1Cl)N1CCN(Cc2ccco2)CC1`: 22.5%. Regarding `Cc1ccccc1-c1nc(CS(=O)(=O)CC(=O)NC(C)c2ccccc2)c(C)o1` (centres undefined), the largest response in the series, negative = inhibition was 1.96%. On to `Cc1cc(Cl)nc(NC(=O)Nc2cccc(Cl)c2)n1`, for which the largest response in the series, negative = inhibition is -3.29%. For the molecule `CSc1cccc(NC(=O)CN2C(=O)COc3ccc(S(=O)(=O)N4CCOCC4)cc32)c1`, the largest response in the series, negative = inhibition is 10.2%.

Regarding `CCn1c2ccccc2c2cc(NC(=O)Nc3ccc([N+](=O)[O-])cc3C)ccc21`, the Potency was 56.2 µM (active). Take `C=CCn1cnc2scc(-c3ccccc3)c2c1=O`: the largest response in the series, negative = inhibition is 10.8%. As to `CC(C)(C)c1ccc(CN2C(=O)c3ccccc3S2(=O)=O)cc1`, the largest response in the series, negative = inhibition was -8.95%.

With `CCOc1ccccc1NC(=O)Cn1nnc(C(=O)NCc2cccs2)c1N`, the Potency was 50.1 µM (active). Turning to `CN(C)CCCN(C(=O)c1ccc(S(=O)(=O)N2CCCc3ccccc32)cc1)c1nc2ccc(F)cc2s1`, the Potency was 56.2 µM (active).

Values taken from PubChem BioAssay AID1490 (National Center for Advancing Translational Sciences (NCATS), 2009).
